The values that follow come from ChEMBL document CHEMBL3433997, “St. Jude Leishmania screening dataset” (2016).

What is called inhibition is the drop in the measured response relative to a control, in per cent.

SMILES strings stand for the structures. Several values for one entry are separate records, joined by “and”; a condition that tells them apart may be missing. Equal values may be shown once.

In this experiment the target is Solute carrier family 2, facilitated glucose transporter member 1 (Homo sapiens) (UniProt P11166). In words: ST_JUDE_LEISH: Cytotoxicity at 2uM final concentration against transgenic Leishmania Mexicana promastigotes LmGLUT1 that are glucose transport deficient and complemented with the human glucose transporter GLUT1. Activity is measured by DNA content using SYBR green in vitro. Format: functional.
Sequence of Solute carrier family 2, facilitated glucose transporter member 1 (Homo sapiens) (P11166 whole entry): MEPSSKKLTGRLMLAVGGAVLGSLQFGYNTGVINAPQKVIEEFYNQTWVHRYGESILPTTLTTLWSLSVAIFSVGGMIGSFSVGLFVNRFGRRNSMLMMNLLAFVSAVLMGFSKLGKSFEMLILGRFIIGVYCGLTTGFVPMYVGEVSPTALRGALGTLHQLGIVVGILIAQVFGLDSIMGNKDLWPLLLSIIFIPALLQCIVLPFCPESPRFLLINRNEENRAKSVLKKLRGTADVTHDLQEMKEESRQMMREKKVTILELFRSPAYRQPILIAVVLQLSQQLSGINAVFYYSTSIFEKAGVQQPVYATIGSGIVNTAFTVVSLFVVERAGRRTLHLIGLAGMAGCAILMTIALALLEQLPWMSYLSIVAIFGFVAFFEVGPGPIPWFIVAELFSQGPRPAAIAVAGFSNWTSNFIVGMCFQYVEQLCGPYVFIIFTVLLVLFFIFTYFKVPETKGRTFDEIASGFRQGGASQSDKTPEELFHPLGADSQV
For the molecule `Cn1nccc1C(=O)NCCNCc1ccc(-c2ccc(-c3nc4cc(C(F)(F)F)ccc4[nH]3)s2)cc1`, the inhibition stood at 0.47%.
As for `CCOc1cccc(C(=O)Nc2cccc(CN3CCCN(Cc4ccc(O)cc4)CC3)c2)c1`, the inhibition was 3.17%.
Regarding `CC(C)Oc1cc2c(cc1NS(=O)(=O)c1ccc(-c3ccc(Cl)s3)cc1F)CCN(C)CC2`, the inhibition worked out at 39.9%.
Turning to `Cc1cc(NC(=O)c2ccco2)ccc1OC1CCN(Cc2ccc(F)cc2)C1` (stereo not given), the inhibition came to 0.1%.
`CC(=O)c1ccc(NC(=O)Nc2ccc(N(C)c3ccnc(NC4CC4)n3)cc2)cc1`: the inhibition was -0.95%.
In the case of `Nc1ccc(-c2nc3cc(Oc4ccc5[nH]c(-c6ccc(N)cc6)nc5c4)ccc3[nH]2)cc1`, the inhibition is -3.07%.
On to `O=C(Cc1c[nH]cn1)Nc1ccc(-c2cccc(-c3nc4cc(F)ccc4[nH]3)c2)cc1`, for which the inhibition was determined as 1.49%.
In the case of `NC(=O)c1cccc(Nc2nccc(Nc3ccc(Oc4cccc(Cl)c4)c(Cl)c3)n2)c1`, the inhibition was 10.6%.
In the case of `COc1cc2c(cc1N1CCN(C)CC1)N(C(=O)Nc1ccc(-c3ccncc3)c(Cl)c1Cl)CC2`, the inhibition turned out to be 0.34%.
Consider `CC(C)(C)c1ccc(CN2CCC(NC(=O)c3ccc(-c4cccc(F)c4)s3)CC2)cc1`, for which the inhibition was -0.34%.
For the molecule `C=C[C@H]1CN2CC[C@H]1C[C@H]2[C@H](O)c1ccnc2ccc(OC)cc12`, the inhibition is 7.23% and -4.42% and 0.77%.
`CN(C)CCn1c(N)c(-c2nc3ccccc3s2)c2nc(C#N)c(C#N)nc21`: the inhibition amounted to 2.02%.
For the molecule `CCCC(CNCc1cccc(C)c1)CNc1cc(=O)c2ccccc2[nH]1` (stereo not given), the inhibition came to 10.9%.
For `Clc1cccc(C=NNc2ccnc3cc(Cl)ccc23)c1` the value was -1.51%; for `O=C(c1ccc([N+](=O)[O-])o1)N1CCC(Cc2ccc(C(F)(F)F)cc2)CC1`, 9.05%.
For `Cc1ccc(NC(=O)NC2CCN(CCC(NC(=O)Cc3ccccc3)c3ccc(Cl)c(Cl)c3)CC2)cc1` (stereo not given) the value was -2.11%; for `CS(=O)(=O)c1cccc(-c2cnc(N)c3cc(-c4ccc5c(c4)OCO5)ccc23)c1`, 8.59%.
On to `O=C(Nc1ccc(C(=O)Oc2cccc3ccccc23)cc1)N[C@@H](Cc1ccc(O)cc1)C(=O)NC1CCN(Cc2ccc(O)cc2)C1` (stereo not given in full), for which the inhibition was 20.6%.
For the molecule `C=CCc1c(C(=O)NCC23CC4CC(CC(C4)C2)C3)nc2ccccc2c1O`, the inhibition was -2.74%.
For the molecule `CC(C)N1CCC(N(Cc2ccc(-c3ccc(C(F)(F)F)cc3)cc2)C(=O)CCCn2c(CCc3cccc(F)c3F)nc(=O)c3ccccc32)CC1`, the inhibition worked out at 5.92%.
For the molecule `CCc1cc2c3c(N)nc(N)nc3ccc2n1CC`, the inhibition was 40.4%.
As to `CCNc1cc(C(=O)N[C@@H](Cc2cccc(F)c2)[C@H](O)CNC(C)CCCC(C)C)cc(N2CCCCS2(=O)=O)c1` (stereo not given in full), the inhibition came out at 1.15%.
On to `Cc1noc(C)c1-c1cccc(CNCc2ccc(-c3cccc(-c4nc5cccc(C)c5[nH]4)c3)cc2)c1`, for which the inhibition worked out at 0.9%.
For the molecule `Cc1ccc(NC(C)C(=O)Nc2ccc(C#N)cc2)cc1S(=O)(=O)N1CCCCC1` (stereo not given), the inhibition was determined as 58.5%.
Take `c1ccc(Oc2cccc(Nc3ccnc4ccccc34)c2)cc1`: the inhibition stood at 8.44%.
For `COc1ccc2nccc(C(=O)NC3CCC(CCN4CCc5cc(C#N)ccc5C4)CC3)c2c1` (stereo not given) the value was 7.23%; for `CC1C(c2cccc(Cl)c2)OCC(C)(C)N1C(=O)CCN1CCCCC1` (stereo not given), -1.47%.
Turning to `COc1cc(CNC[C@@H](O)[C@H](Cc2ccccc2)NC(=O)c2cc(OC(C)C)cc(N3CCCCS3(=O)=O)c2)cc(OC)c1`, the inhibition is 2.15%.
For `O=c1cc(NCCCCNCc2cccc(Br)c2)[nH]c2ccccc12` the value was 5.23%; for `COc1cc2ncnc(Nc3ccc(OC(F)(F)c4ccccc4)cc3)c2cc1OC`, 9.55%.
For the molecule `CN1CCN(CC(=O)Nc2ccc(-c3cccc(-c4nc5cc(C(F)(F)F)ccc5[nH]4)c3)cc2)CC1`, the inhibition is 0.66%.
Turning to `COCCCNc1nc2cc(OC)c(OC)cc2c2nc(-c3ccccc3)nn12`, the inhibition came to 2.53%.
Consider `CS(=O)(=O)c1ccc(CNCc2cccc(-c3ccc(-c4nc5cc(C(F)(F)F)ccc5[nH]4)cc3)c2)cc1`, for which the inhibition worked out at 5.51%.
For `O=C(Nc1ccc(Cl)cc1C(=O)Nc1ccncc1)c1ccc(Cl)cc1Cl`, the inhibition stood at 6.71%.
On to `NCC1(c2nc(-c3ccc(Cl)c(O)c3)c(-c3ccncc3)[nH]2)CCCCC1`, for which the inhibition is 3.72%.
Then `Cc1[nH]c(C)c(-c2ccc(-c3ccc(C(F)(F)F)cc3C(F)(F)F)nc2)c(=O)c1Br`, with -0.49%; and `CNC(=O)C1Cc2c([nH]c3c(C)cccc23)C2(N1)C(=O)Nc1ccc(OC(F)(F)F)cc12` (stereo not given), with 1.24%.
In the case of `FC(F)(F)c1cccc2c(NN=Cc3ccccc3)ccnc12`, the inhibition turned out to be 2.7%.
For `CCC(C)NS(=O)(=O)c1ccc2nc(Nc3ccc(C)cc3)n([C@H](C)C(C)(C)C)c2c1` (stereo not given in full), the inhibition worked out at 2.68%.
As to `CCCCCCOc1ccc(C(=O)N[C@H]2CCN(CCCCCNC(=O)/C=C/c3ccc(Cl)c(Cl)c3)C2)cc1`, the inhibition worked out at 0.31%.
